What was measured:
Experiment in all cases: DAPPL (digital affinity profiling via proximity ligation, sequencing); 10 mM Tris-HCl pH 7.5, 50 mM NaCl, 1 mM DTT, 4% glycerol, room temperature, 30 min; GST-TFs on glutathione beads, 16-mer random dsDNA library, 0.1% formaldehyde crosslink after washing; high values mean tight binding
FEV = molecular target: T1, FEV (Homo sapiens, UniProt Q99581 1-238); details: protein: recombinant; tags: N-terminal GST; dsDNA, one strand shown
T1 sequence: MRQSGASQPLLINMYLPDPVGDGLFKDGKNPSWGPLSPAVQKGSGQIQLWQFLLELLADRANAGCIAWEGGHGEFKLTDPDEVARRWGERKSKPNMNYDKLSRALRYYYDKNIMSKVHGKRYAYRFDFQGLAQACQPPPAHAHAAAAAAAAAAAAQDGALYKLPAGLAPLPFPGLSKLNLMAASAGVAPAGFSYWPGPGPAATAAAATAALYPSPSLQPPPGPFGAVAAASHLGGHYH
Procedure, shortened: (§1)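 Yeast served to express human transcription factors as GST fusions, which were then captured on glutathione beads and labelled with DNA barcodes. Pooled with a tag-only sample, they were incubated with 200 nmole of a 16-mer random double-stranded DNA library for 30 min at room temperature in Tris/NaCl/DTT/glycerol buffer, washed, crosslinked with 0.1% formaldehyde, ligated by proximity, amplified by PCR and sequenced. Dividing each hexamer's read frequency for a factor by its frequency for the tag-only sample gives the binding signal.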

ETV5 = ETV5 (Homo sapiens, UniProt P41161 1-510); details: protein: recombinant; tags: N-terminal GST; dsDNA, one strand shown
Chain of ETV5 (P41161 whole entry): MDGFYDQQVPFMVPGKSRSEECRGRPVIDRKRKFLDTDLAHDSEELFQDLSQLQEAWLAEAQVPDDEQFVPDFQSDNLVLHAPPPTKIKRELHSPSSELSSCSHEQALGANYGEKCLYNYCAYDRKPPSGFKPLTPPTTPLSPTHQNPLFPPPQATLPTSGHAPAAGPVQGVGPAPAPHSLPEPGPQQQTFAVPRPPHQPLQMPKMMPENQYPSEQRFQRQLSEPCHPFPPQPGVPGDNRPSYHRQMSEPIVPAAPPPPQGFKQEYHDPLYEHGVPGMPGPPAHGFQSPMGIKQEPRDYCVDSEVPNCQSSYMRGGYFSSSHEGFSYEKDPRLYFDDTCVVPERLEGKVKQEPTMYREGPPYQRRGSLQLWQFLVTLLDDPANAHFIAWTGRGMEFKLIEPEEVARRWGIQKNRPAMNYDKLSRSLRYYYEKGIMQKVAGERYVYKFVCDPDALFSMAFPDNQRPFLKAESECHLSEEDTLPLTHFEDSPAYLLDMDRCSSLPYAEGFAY
Procedure, shortened: as §1

HSF1 = HSF1 (Homo sapiens, UniProt Q00613 1-529); details: protein: recombinant; tags: N-terminal GST; chain copies: 3; dsDNA, one strand shown
Chain of HSF1 (Q00613 whole entry): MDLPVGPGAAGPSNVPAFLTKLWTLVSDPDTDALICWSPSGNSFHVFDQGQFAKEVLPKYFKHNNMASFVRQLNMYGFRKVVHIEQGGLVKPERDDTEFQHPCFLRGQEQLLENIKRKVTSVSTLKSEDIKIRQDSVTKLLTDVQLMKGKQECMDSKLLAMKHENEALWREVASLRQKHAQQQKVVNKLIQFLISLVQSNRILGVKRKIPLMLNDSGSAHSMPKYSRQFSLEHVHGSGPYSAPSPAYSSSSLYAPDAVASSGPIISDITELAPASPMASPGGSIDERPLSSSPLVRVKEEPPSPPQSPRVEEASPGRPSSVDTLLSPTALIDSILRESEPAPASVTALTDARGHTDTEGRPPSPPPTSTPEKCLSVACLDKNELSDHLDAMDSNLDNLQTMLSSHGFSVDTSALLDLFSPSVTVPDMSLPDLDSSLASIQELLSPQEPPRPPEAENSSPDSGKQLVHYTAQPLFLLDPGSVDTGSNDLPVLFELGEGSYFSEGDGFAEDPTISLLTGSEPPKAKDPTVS
Procedure, shortened: as §1

SPIC = molecular target: T2, SPIC (Homo sapiens, UniProt Q8N5J4 1-248); details: protein: recombinant; tags: N-terminal GST; dsDNA, one strand shown
T2 sequence: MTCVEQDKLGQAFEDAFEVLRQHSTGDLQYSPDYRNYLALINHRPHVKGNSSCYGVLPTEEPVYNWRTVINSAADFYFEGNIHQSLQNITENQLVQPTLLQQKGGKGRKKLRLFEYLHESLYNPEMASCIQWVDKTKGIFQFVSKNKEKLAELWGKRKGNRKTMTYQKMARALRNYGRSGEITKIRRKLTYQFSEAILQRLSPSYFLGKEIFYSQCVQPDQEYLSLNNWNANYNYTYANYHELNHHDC
Procedure, shortened: as §1

ELF4 = ELF4 (Homo sapiens, UniProt Q99607 1-663); details: protein: recombinant; tags: N-terminal GST; dsDNA, one strand shown
Chain of ELF4 (Q99607 whole entry): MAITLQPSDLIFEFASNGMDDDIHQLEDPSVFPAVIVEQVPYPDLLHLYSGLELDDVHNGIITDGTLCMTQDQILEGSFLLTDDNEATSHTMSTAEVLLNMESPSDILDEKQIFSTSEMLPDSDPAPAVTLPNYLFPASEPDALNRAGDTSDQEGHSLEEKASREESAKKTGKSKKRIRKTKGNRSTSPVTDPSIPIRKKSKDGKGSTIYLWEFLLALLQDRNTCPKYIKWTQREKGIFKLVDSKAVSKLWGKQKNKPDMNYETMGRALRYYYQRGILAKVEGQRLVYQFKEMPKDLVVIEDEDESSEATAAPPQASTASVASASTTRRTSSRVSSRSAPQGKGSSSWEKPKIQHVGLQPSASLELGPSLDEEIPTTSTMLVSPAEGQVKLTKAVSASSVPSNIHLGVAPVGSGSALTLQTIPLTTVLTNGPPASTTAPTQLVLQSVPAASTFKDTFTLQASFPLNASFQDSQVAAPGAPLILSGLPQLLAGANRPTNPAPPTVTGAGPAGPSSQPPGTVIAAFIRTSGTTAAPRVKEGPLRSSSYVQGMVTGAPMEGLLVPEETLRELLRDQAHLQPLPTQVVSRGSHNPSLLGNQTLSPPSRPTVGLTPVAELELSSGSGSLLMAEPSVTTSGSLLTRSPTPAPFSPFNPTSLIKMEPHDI
Procedure, shortened: as §1

ELK4 = molecular target: T3, ELK4 (Homo sapiens, UniProt P28324-2 1-405); details: protein: recombinant; tags: N-terminal GST; dsDNA, one strand shown
T3 sequence: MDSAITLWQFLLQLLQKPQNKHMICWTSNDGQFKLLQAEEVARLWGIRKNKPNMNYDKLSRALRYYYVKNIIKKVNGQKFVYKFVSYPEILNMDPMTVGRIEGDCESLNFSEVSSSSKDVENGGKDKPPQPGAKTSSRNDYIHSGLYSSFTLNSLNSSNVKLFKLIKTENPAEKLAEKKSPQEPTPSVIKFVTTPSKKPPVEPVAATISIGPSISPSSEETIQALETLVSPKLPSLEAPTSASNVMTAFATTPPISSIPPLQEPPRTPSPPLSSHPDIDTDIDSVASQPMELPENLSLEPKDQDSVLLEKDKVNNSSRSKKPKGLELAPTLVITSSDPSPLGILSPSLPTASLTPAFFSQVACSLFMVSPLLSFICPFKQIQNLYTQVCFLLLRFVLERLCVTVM
Procedure, shortened: as §1

ETV2 = molecular target: T4, ETV2 (Homo sapiens, UniProt O00321 1-342); details: protein: recombinant; tags: N-terminal GST; dsDNA, one strand shown
T4 sequence: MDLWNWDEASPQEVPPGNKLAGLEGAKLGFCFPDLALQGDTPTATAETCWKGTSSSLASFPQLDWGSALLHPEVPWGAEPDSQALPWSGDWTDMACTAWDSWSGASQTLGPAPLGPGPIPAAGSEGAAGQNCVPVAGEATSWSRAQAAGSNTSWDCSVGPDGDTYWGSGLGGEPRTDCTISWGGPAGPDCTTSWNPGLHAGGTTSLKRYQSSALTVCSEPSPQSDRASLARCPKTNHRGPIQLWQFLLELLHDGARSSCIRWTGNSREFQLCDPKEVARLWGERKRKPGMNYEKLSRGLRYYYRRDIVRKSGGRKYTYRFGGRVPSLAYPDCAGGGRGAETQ
Procedure, shortened: as §1

ELF3 = molecular target: T5, ELF3 (Homo sapiens, UniProt P78545 1-371); details: protein: recombinant; tags: N-terminal GST; dsDNA, one strand shown
T5 sequence: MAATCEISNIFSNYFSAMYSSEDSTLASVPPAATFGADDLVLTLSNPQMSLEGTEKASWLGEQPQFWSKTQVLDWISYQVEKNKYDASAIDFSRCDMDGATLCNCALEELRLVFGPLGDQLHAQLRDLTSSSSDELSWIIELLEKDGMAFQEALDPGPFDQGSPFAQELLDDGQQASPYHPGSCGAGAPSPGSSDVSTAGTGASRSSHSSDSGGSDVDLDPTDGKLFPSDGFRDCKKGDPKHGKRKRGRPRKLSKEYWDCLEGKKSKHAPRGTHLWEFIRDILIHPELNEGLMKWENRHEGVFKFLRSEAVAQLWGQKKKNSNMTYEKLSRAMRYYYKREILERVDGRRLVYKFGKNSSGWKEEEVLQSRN
Procedure, shortened: as §1

CRX = CRX (Homo sapiens, UniProt O43186 1-299); details: protein: recombinant; tags: N-terminal GST; dsDNA, one strand shown
Chain of CRX (O43186 whole entry): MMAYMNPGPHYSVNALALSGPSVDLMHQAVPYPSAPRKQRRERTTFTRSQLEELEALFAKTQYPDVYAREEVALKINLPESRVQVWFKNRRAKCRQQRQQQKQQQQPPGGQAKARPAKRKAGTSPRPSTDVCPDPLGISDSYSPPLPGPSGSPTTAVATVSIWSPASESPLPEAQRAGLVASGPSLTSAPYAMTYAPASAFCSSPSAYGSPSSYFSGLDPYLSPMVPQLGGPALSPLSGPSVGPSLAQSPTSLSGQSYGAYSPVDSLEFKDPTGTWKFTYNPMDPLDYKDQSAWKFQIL
Procedure, shortened: as §1

ETV1 = ETV1 (Homo sapiens, UniProt P50549 1-477); details: protein: recombinant; tags: N-terminal GST; dsDNA, one strand shown
Chain of ETV1 (P50549 whole entry): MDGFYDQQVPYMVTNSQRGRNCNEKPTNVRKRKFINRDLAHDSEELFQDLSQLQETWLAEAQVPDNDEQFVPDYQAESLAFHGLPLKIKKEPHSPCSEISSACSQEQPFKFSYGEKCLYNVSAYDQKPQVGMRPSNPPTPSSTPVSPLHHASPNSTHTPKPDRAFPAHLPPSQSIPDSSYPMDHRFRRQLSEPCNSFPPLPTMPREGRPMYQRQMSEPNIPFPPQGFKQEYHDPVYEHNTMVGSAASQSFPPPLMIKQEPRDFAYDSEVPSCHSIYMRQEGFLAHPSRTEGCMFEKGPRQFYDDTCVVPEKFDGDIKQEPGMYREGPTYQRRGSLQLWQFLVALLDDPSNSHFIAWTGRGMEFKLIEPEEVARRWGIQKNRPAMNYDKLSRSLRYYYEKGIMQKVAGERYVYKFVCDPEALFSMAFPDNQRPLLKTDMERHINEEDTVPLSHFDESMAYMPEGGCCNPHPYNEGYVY
Procedure, shortened: as §1

In the case of TATTGG, the binding signal (FEV) was 1.14 fold enrichment (6-mer frequency, TF over GST control), the binding signal (ETV5) was 1.19 fold enrichment (6-mer frequency, TF over GST control) and the binding signal (HSF1) was 1.2 fold enrichment (6-mer frequency, TF over GST control). For the same sequence, the binding signal (SPIC) was 1.19 fold enrichment (6-mer frequency, TF over GST control), the binding signal (ELF4) was 1.21 fold enrichment (6-mer frequency, TF over GST control) and the binding signal (ELK4) was 1.28 fold enrichment (6-mer frequency, TF over GST control). The binding signal (ETV2) was 1.14 fold enrichment (6-mer frequency, TF over GST control), the binding signal (ELF3) was 1.24 fold enrichment (6-mer frequency, TF over GST control) and the binding signal (CRX) was 1.4 fold enrichment (6-mer frequency, TF over GST control). The binding signal (ETV1) was 1.13 fold enrichment (6-mer frequency, TF over GST control).
